In ChEMBL document CHEMBL4513216, “Probing the Open Global Health Chemical Diversity Library for Multistage-Active Starting Points for Next-Generation Antimalarials” (ACS Infect Dis, 2020):
The campaign covered roughly 69,000 compounds. About 8,600 (12%) showed an effect of 50% or more. Shown is part of a subset that was picked to be rich in strong results.

Test system: Plasmodium berghei
Test: Screen against P. berghei liver stage (PbLuc), transformed with Luciferase, at 10uM
Type: functional, HepG2
Conditions: tested at 10 uM

Point of comparison: `COc1ccc(N2CCN(C(=O)C(C)n3cc(Br)cn3)CC2)cc1` (configuration not stated), INHIBITION 30%. Against it:
- CN(Cc1cn(-c2ccccc2)nn1)C1CCCN(c2cccnn2)C1 (configuration not stated) — lower, -9.76%
- O=C1CC2(CCCNC2)C(=O)N1Cc1cccc(Cl)c1 (configuration not stated) — lower, -4.82%
- CCN(CC)C1CCN(C(=O)c2cc3cc(C)cc(C)c3nc2C)CC1 — lower, 1.05%
- OC1(CN2CCCC2)COCCN(c2nnc(-c3ccccc3)s2)C1 (configuration not stated) — lower, 26.6%
- c1ccc2sc(N3CCCC4(CCOC4)C3)nc2c1 (configuration not stated) — lower, -50.5%
- Cc1nnc(N2CCCC3(CN(c4ccccn4)CCO3)C2)o1 (configuration not stated) — lower, -34%
- c1ccc(-c2nnc(N3CCCC4(CCOC4)C3)s2)cc1 (configuration not stated) — higher, 56.5%
- c1ccc(N2CCOC3(CCCN(c4ncccn4)C3)C2)nc1 (configuration not stated) — higher, 76.5%
- Cc1ccc(N2CCCC3(COCCN(c4nccs4)C3)C2)nn1 (configuration not stated) — lower, -8.19%
- c1ccc(N2CCCC3(COCCN(c4nccs4)C3)C2)nc1 (configuration not stated) — higher, 68.5%
- CCS(=O)(=O)N1CCOC2(CCCN(Cc3ccccn3)C2)C1 (configuration not stated) — lower, -28.1%
- c1cnc(N2CCOC3(CCCN(c4cnccn4)C3)C2)nc1 (configuration not stated) — lower, -13.7%
- CCS(=O)(=O)N1CCOC2(CCCN(c3ccccn3)C2)C1 (configuration not stated) — higher, 50.7%
- c1ccc(N2CCOCC3(CCCN(c4nccs4)C3)C2)nc1 (configuration not stated) — lower, 19.8%
- CCCS(=O)(=O)N1CCOC2(CCCN(c3ccccn3)C2)C1 (configuration not stated) — lower, 11.4%
- Cc1ccc(C(=O)N2CCN(C)C3(CCC(=O)N(C)CC3)C2)c(F)c1 (configuration not stated) — lower, 15.8%
- CCc1nnc(CNC2CCCN(Cc3noc(C4CC4)n3)C2)o1 (configuration not stated) — lower, -16%
- COCCN1CCC(NCc2c(F)cccc2F)C1 (configuration not stated) — lower, 25.4%
- CCn1cc(NC(=O)C2CCN(CC(=O)NC(C)(C)CC)CC2)cn1 — lower, 10%
- Cc1cnc(N2CCOC3(CCCN(c4ncccn4)C3)C2)nc1 (configuration not stated) — lower, 0.804%
- CCS(=O)(=O)N1CCOCC2(CCN(c3ccccn3)C2)C1 (configuration not stated) — lower, 11.4%
- Cc1cnc(N2CCOC3(CCCN(C)C3)C2)nc1 (configuration not stated) — higher, 52.3%
- CC(=O)N1CCCC2(C1)CN(c1ncc(C)cn1)CCO2 (configuration not stated) — lower, -5.63%
- CCS(=O)(=O)N1CCCC2(COCCN(c3ccccn3)C2)C1 (configuration not stated) — higher, 56.1%
- CCCS(=O)(=O)N1CCOCC2(CCN(c3ccccn3)C2)C1 (configuration not stated) — lower, 20.5%
- Cc1cccc(S(=O)(=O)NCC2CCN(c3cnccn3)CC2)c1 — lower, -87.6%
- CN(C)S(=O)(=O)c1ccc2c(c1)N(Cc1nccn1C)CCC2 — higher, 41.4%
- COCC(C)(O)CNC(=O)c1cc(-c2cc(OC)ccc2OC)nn1C (configuration not stated) — lower, -43.5%
- COc1cc(OC)cc(N2CCC(NC(=O)c3ccc[nH]3)CC2)c1 — higher, 50.5%
- CCS(=O)(=O)c1ccccc1N1CCC(NC(=O)c2ccc[nH]2)CC1 — lower, 18.4%
- Cn1ccc(C(=O)NC2CCN(c3ncccn3)CC2)cc1=O — lower, 18.4%
- CN(C(=O)c1cccn1C)C1CCC(NC(=O)OC(C)(C)C)CC1 (configuration not stated) — lower, 22.3%
- COc1cc(OC)cc(N2CCC(NC(=O)c3cccn3C)CC2)c1 — higher, 62.5%
- Cn1cccc1C(=O)NC1CCN(c2ccc(OC(F)(F)F)cc2)CC1 — higher, 64.9%
- CC(C)(C)OC(=O)NC1CCC(NC(=O)c2ccc[nH]2)CC1 (configuration not stated) — lower, 12.7%
- CCS(=O)(=O)c1ccc(N2CCC(NC(=O)c3cnn(C)c3)CC2)cc1 — higher, 43.4%
- COc1cc(CN2CCC(NC(=O)c3cccn3C)C2)cc(OC)c1 (configuration not stated) — higher, 44.9%
- O=S(=O)(NCC1COc2ccccc2C1)N1CCOCC1 (configuration not stated) — lower, 18.6%
- COc1ccc2c(c1)CC(NCCCn1nc(C)nc1C)CC2 (configuration not stated) — lower, 15.8%
- O=C(O)c1cc(S(=O)(=O)Nc2cccc3c2OCCO3)ccc1F — higher, 45.7%
- Cc1cc(C)c(S(=O)(=O)Nc2ccccc2CC(F)(F)F)cc1C(=O)O — lower, 15.9%
- Cc1cc(C)c(S(=O)(=O)Nc2cccc3c2OCCO3)cc1C(=O)O — higher, 50%
- O=C(O)c1cc(S(=O)(=O)Nc2cccc3c2OCCO3)c(Cl)cc1F — higher, 81.7%
- O=C(O)c1cc(S(=O)(=O)Nc2cccc(F)c2F)cc2c1OCCO2 — lower, 22.3%
- Cc1ccccc1NS(=O)(=O)c1cc2c(c(C(=O)O)c1)OCCO2 — higher, 35.3%
- Cc1nc(C2CCCN2C(=O)Cc2ccc(F)cc2)nc(O)c1C (configuration not stated) — lower, -10.5%
- Cc1ccc(-n2nnc(C(=O)NC(C)C)c2C2CC2)cc1 — lower, 15.5%
- O=C1CCCN1Cc1ncn2c1CN(C(=O)NC1CCCCC1)CCC2 — lower, -19.5%
- COc1cccc(Nc2nc(C3CCCNC3)c3ccccn23)c1 (configuration not stated) — lower, -23.425%
- Cc1c(C)n(CC(O)CN2CCOCC2)c2c(Cl)cccc12 (configuration not stated) — higher, 56.5%
- Cc1c(C)n(CC(O)CN2CCCCCC2)c2c(Cl)cccc12 (configuration not stated) — lower, -48.6%
- Cc1c(C)n(CC(O)CN2CCC(C)CC2)c2c(Cl)cccc12 (configuration not stated) — higher, 37.3%
- Cc1nc[nH]c1C(=O)NCc1cccnc1N(C)C1CCCCC1 — lower, 26.8%
- CCn1cc(C(=O)N(C)[C@@H]2CC[C@@H](N3CCCC3)[C@@H]2O)c(C)n1 — lower, 12.335%
- COc1ccc(CN2CCN(c3ncc(Cl)cn3)CC2)cc1 — lower, 11.8%
- CCc1ccc(CN2CCN(c3ccc(Cl)nn3)CC2)nc1 — lower, -7.94%
- CCc1ccc(CN2CCN(c3ncc(Cl)cn3)CC2)nc1 — higher, 50.1%
- COc1ccccc1N1CCN(C(=O)CCn2ccc(C)n2)CC1(C)C — lower, 8.48%
- COc1ccccc1N1CCN(C(=O)Cn2nccc2C)CC1(C)C — lower, -56.6%
- COc1ccccc1N1CCN(C(=O)Cn2nc(C)cc2C)CC1(C)C — higher, 52.8%
- COc1ccccc1N1CCN(C(=O)CCn2nnnc2C)CC1(C)C — higher, 51.8%
- COc1ccccc1N1CCN(C(=O)CCn2ccnc2C)CC1(C)C — lower, 6.31%
- COc1ccc(N2CCN(C(=O)CCn3nnnc3C)CC2(C)C)cc1 — lower, -34.8%
- CC1=C(C(=O)NCCc2n[nH]c3c2CCCC3)C(C)NC(=O)N1 (configuration not stated) — lower, -22.3%
- COCCn1ccnc1C1CCCN(C(=O)c2cc(F)cc(F)c2)C1 (configuration not stated) — higher, 40.2%
- Cc1occc1C(=O)N1CCCS1(=O)=O — higher, 35.7%
- Cc1ccsc1CNC(=O)N1CCC(Cc2cnn(C)c2)C1 (configuration not stated) — lower, 11.083%
- COc1ccc(CNC(=O)N2CCOCC2C2CC2)c(C)c1 (configuration not stated) — lower, 17.4%
- Cc1ccc(CNC(=O)N2CCOCC2C2CC2)cc1F (configuration not stated) — higher, 49.3%
- COc1ccc(CNC(=O)N2CCOCC2C2CC2)cc1C (configuration not stated) — higher, 66.7%
- COc1ccccc1C1Cn2c(C)cnc2CN1Cc1c[nH]nc1C (configuration not stated) — lower, -14.2%
- Cn1cnc2c1CCN(Cc1csc(Cc3ccccc3)n1)C2 — lower, -3.7%
- CN(C)C(=O)CC1CC2(CCN(CC3CC3)CC2)Oc2ccccc21 (configuration not stated) — lower, -51.6%
- Cc1cc(C(=O)N2CC[C@](C)(O)[C@H](C)C2)c(C)n1C — lower, -12.2%
- CC(c1ccc(F)cc1F)N1CCN(CCN2CCCC2=O)CC1 (configuration not stated) — higher, 63%
- CC(c1ccc(F)cc1F)N1CCN(CCC(=O)O)CC1 (configuration not stated) — lower, -17.7%
- CC(c1ccc(F)cc1F)N1CCN(CCC(=O)NC(N)=O)CC1 (configuration not stated) — lower, -8%
- CCn1nc(C)cc1NC(=O)CCn1nc(C)c(Br)c1C — higher, 31.7%
- COCCn1ccc(=O)c(OCC(=O)Nc2cccc(Cl)c2)c1C — lower, -21.2%
- Cc1cc(C)n(C2CN(CCC(N)=O)C2)n1 — lower, -4.96%
- CC(C)N(C)Cc1cncc2c1CCN(C(=O)c1cccc(C#N)c1)C2 — lower, 12.7%
- Cc1cc(CN2CCN(Cc3cnc4c(c3)c(C)nn4C)CC2)on1 — lower, 11.5%
- CCN1CCN(C(=O)c2ccc(Cn3ccccc3=O)o2)CC1 — higher, 39.6%
- c1csc(CN2CCc3c(CNc4nncs4)cncc3C2)c1 — higher, 42.7%
- CN(C)C(=O)N1CCc2c(CNc3ncccn3)cncc2C1 — lower, 6.38%
- c1cnc(NCc2cncc3c2CCN(Cc2ccsc2)C3)nc1 — higher, 60.2%
- COCCC(=O)N1CCc2c(CNc3ncccn3)cncc2C1 — higher, 53.4%
- c1cnc(NCc2cncc3c2CCN(Cc2cccnc2)C3)nc1 — lower, 12.4%
- c1cnc(NCc2cncc3c2CCN(Cc2ccoc2)C3)nc1 — lower, 19.4%
- Cc1cc(CN2CCc3c(CNc4ncccn4)cncc3C2)oc1C — higher, 67.2%
- CC(=O)NCC(=O)N1CCc2c(CNc3ncccn3)cncc2C1 — lower, -2.17%
- c1cnc(NCc2cncc3c2CCN(Cc2cccs2)C3)nc1 — lower, -38.7%
- Cc1nn(C)c(N2CCOCC2)c1CNC(C)c1cccs1 (configuration not stated) — lower, 16.9%
- Cc1cccc(CC2CCCN(C(=O)C3CCOCC3)C2)n1 (configuration not stated) — higher, 30.4%
- O=C(C1CC1)N1CCC(c2nc(O)c3c(n2)CN(C2CCCC2)CC3)C1 (configuration not stated) — lower, 5.11%
- COc1cc(NCc2c(C)noc2C)c(C(=O)N(C)C)cc1OC — lower, -16.1%
- Cc1noc(C)c1CN1Cc2nccn2CC(CN2CCOCC2)C1 (configuration not stated) — lower, 18.3%
- COCCCC1(C(=O)O)CCCN(C(=O)c2ccc(Cl)cc2F)C1 (configuration not stated) — higher, 39.3%
- CCCC1(C(=O)O)CCCN(C(=O)c2cc(Cl)ccc2F)C1 (configuration not stated) — higher, 36.5%
- CCN(CC)Cc1cc(C(=O)N2CCCC(CC)(C(=O)O)C2)c(C)o1 (configuration not stated) — lower, 29.9%
- COCCC1(C(=O)O)CCCN(C(=O)c2cc(F)ccc2OC)C1 (configuration not stated) — higher, 79.7%
- CCN1C(=O)CCCC12CCCN(C(=O)c1cc(C)oc1C)C2 (configuration not stated) — lower, -17.1%
- COCCC1(C(=O)O)CCCN(C(=O)c2cc(Cl)ccc2F)C1 (configuration not stated) — higher, 58.8%
- COCCC1(C(=O)O)CCCN(C(=O)c2cc(C)oc2C)C1 (configuration not stated) — higher, 69.9%
- COc1ccc(F)cc1C(=O)N1CCCC(CNS(C)(=O)=O)C1 (configuration not stated) — lower, -38.7%
- COCCCC1(C(=O)O)CCCN(C(=O)c2ccc(C(C)C)[nH]c2=O)C1 (configuration not stated) — higher, 30.4%
